An excerpt weighted towards active compounds, which were near 17% of everything screened.
TDP1 cell noCPT: qHTS for Inhibitors of human tyrosyl-DNA phosphodiesterase 1 (TDP1): qHTS in cells in absence of CPT. DT40 Tdp1-/- hTDP1 cells, no CPT, ATP luminescence, 48 h. Potency, µM (titrated, usually from 46.2 µM), without a hit: top-dose activity change, negative = growth inhibition, most hits filed as inhibitors. 420,000 tested, 15% active; also: % is scaled to controls: 0 for no effect and ±100 for the full control effect; nearly all actives have a fitted effect of over 55% in size
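Chicken DT40 Tdp1-/- cells complemented with human TDP1, screened without camptothecin (DMSO vehicle only), 400 cells/well. Compounds pin-transferred, cells incubated at 37 °C for at least 48 hr. Growth read as ATP-dependent luminescence (CellTiter-Glo, 30 min at RT).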
HepG2 tox: counter-screen for TGF-b inhibitors: cytotoxicity in HepG2 cells; Potency, µM (doses to about 46.1 µM), for the others: top-dose activity change, negative = cytotoxicity, usual class: cytotoxic; AID 588856; HepG2 CAGA-GFP viability, ATP luminescence, 18 h; 410,000 tested, 0.76% active
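HepG2 CAGA-GFP cells (1000/well, DMEM with 1% FBS) received compound, then TGF-beta at 500 pg/mL final, and were incubated 18 hours at 37 degrees C. Viability was read by CellTiter-Glo luminescence. Media-only wells were set as complete cell-killing and DMSO as no toxicity.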
TGFb SMAD3 inh: blocks TGF-b signaling; HepG2 CAGA-GFP TGF-b/SMAD3 reporter, GFP fluorescence, 18 h; TGF-beta stimulated, 500 pg/mL final; Potency, µM (highest dose often 46.1 µM), inactives show at the highest dose activity, negative = inhibition, usual class: inhibitors; 410,000 tested, 1.2% active; also: % is scaled to controls: 0 for no effect and ±100 for the full control effect; nearly all actives have a fitted effect of over 65% in size
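HEPG2 CAGA-GFP reporter cells (1000/well, DMEM with 1% FBS) received compounds, then recombinant TGF-beta at 500 pg/mL final for 18 hours at 37 degrees C. Per-cell GFP summed per well was normalised to unstimulated and stimulated DMSO controls before curve fitting.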
HT1080 IDH1KD tx: kills HT-1080 cells with IDH1 knockdown. HT-1080 IDH1 knockdown viability, ATP luminescence, 48 h. Potency, µM (top dose mostly 46.1 µM), inactives show top-dose activity, negative = toxicity, hits mostly cytotoxic. 360,000 tested, 2% active. AID 686971;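 also: 0% = DMSO wells and -100% = cell-free medium wells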
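Luminescent ATP read-out (CellTiter-Glo, 10 min at room temperature) after 48 h compound exposure at 37 °C gave viability of IDH1-knockdown HT-1080 cells. Activity was normalised to DMSO and cell-free wells, then fitted as concentration-response curves.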
HT1080-NT tox: kills 2HG-producing HT-1080-NT fibrosarcoma cells; HT-1080-NT fibrosarcoma viability, CellTiter-Glo ATP luminescence, 48 h; Potency, µM (highest dose often 46.1 µM), for the others: at the top dose activity, negative = less viability, actives largely listed as cytotoxic; 360,000 tested, 1.6% active; AID 686970;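 also: NT is the 2HG producing partner of a matched IDH1 knockdown line; 0% = DMSO-treated cells and -100% = media-only wells without cells; nearly all actives have a fitted effect of over 55% in size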
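A 48-hour cytotoxicity screen used HT-1080-NT cells plated 2 hours before compound delivery. ATP-based CellTiter-Glo luminescence measured viability, normalized to DMSO and no-cell controls.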
TDP1 cell CPT: DT40-hTDP1 cell growth loss with CPT. 420,000 tested, 12% active. Potency, µM (titrated, usually from 46.2 µM), for the others: at the highest dose activity change, negative = growth inhibition, usual class: inhibitors. chicken DT40 Tdp1-/-;hTDP1 cells + 20 nM CPT, ATP luminescence, 48 h; also: % is scaled to controls: 0 for no effect and ±100 for the full control effect; nearly all actives have a fitted effect of over 55% in size
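Chicken DT40 Tdp1-/- cells complemented with human TDP1, 400 cells/well, exposed to compounds plus 20 nM camptothecin for at least 48 h at 37 C; viability read as ATP content by CellTiter-Glo luminescence.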
* marks the source's active call; other numbers are inactive results; u = inconclusive; x = no result given; [ ] = remark or other dose. Calls follow the shape of the dose curve; as a rule, active = well fitted curve in the direction sought with a large enough effect; inconclusive = small, poorly fitted or top-dose-only effect, or another doubt; inactive = no such curve, though single readings can be large; an effect the other way counts as inactive or inconclusive. Potency is read from the fitted curve at half-maximal effect.

SMILES | TDP1 cell noCPT | HepG2 tox | TGFb SMAD3 inh | HT1080 IDH1KD tx | HT1080-NT tox | TDP1 cell CPT
CCn1c(C(=O)N2CCC(C(=O)N3CCN(c4cc(C)ccc4C)CC3)CC2)cc2sccc21 | 16µM* | -21% | u | x | x | 23µM*
COCCNC(=O)CN(C(=O)CCC(=O)Nc1ccccn1)c1ccc(C)cc1C | 20% | 2% | -10% | 3% | 1% | 1%
Cc1ccc(N=Cc2cc3c(cc2O)OC(N)=C(C#N)C3c2ccccc2)cc1 (stereo unspecified) | 16µM* | -2% | -19% | u | u | u
Cn1cccc1CNCC(O)c1ccccc1 (stereo unspecified) | 10% | -22% | 15% | 8% | 8% | 3%
Cc1cccn2c(=O)c3cc(C(=O)NCCCOC(C)C)sc3nc12 | 21µM* | -19% | -4% | -1% | 11% | u
Cc1cccc(C(=O)Nc2cccc(C(=O)N/N=C/c3ccc4c(c3)OCO4)c2)c1 | 29µM* | -10% | -15% | u | 18µM* | u
C[C@@]12C(=O)OC(=O)[C@]1(C)C1CCC2O1 | -5% | -61% | 1.6µM* | 1.5µM* | 1.5µM* | 1%
Nc1cc2c(cc1Cl)-c1ccccc1C2=NO | u | -52% | u | -3% | -4% | u
Cc1cccc(C(=O)Nc2sc3c(c2C(=O)NC(C)C)CCCC3)c1 | 15µM* | -9% | -10% | x | x | u
O=c1c2ccccc2sn1-c1ccc(F)cc1 | 3.7µM* | -92% | 10µM* | -18% | u | 3.3µM*
O=c1cc(-c2ccco2)oc2c1ccc1ccccc12 | -21% | -77% | 19% | 23% | 9% | -6%
c1ccc2c(c1)Nc1cc3ccccc3cc1O2 | u | -22% | -3% | -3% | 19% | 2%
Cc1[nH]n(C(N)=S)c(=O)c1N=Nc1ccc(Br)cc1 | 16µM* | -29% | u | -9% | -6% | 23µM*
COCOCCn1cc(CN2CCS(=O)(=O)N(Cc3ccc(-c4ccc(F)nc4)cc3)C(CC(C)C)C2=O)nn1 (stereo unspecified) | u | -12% | -3% | -1% | -1% | u
Cc1ccc(-c2nnc(N3CCN(C(=O)CN4CCOCC4)CC3)c3ccccc23)cc1 | 16µM* | 2% | -4% | 2% | 6% | -27%
COc1cc(Cl)nn(-c2ccccc2)c1=O | -11% | 8% | 7% | 3% | 9% | u
COC(=O)[C@]1(Cc2ccccc2)N[C@H](CN(C)S(=O)(=O)c2ccc(-c3ccccc3)cc2)[C@@H]2C(=O)N(C)C(=O)[C@@H]21 | 21µM* | -31% | 7% | -9% | -3% | 26µM*
O=C1CC(C(=O)O)C(c2ccccc2)c2ccccc21 (stereo unspecified) | -16% | -2% | 10% | 0% | -5% | 0%
CN(C)CCCNc1cc(O)c2ncccc2c1 | x | 7.1µM* | u | x | x | x
Cc1ccccc1C1c2[nH]c3ccccc3c2CCN1Cc1cccn1-c1ncccn1 (stereo unspecified) | u | -28% | u | -23% | -4% | u
O=C(Nc1ccccc1-c1nc2ccccc2[nH]1)c1ccc(S(=O)(=O)N2CCCCC2)cc1 | -26% | -14% | 14% | 5% | 17% | -23%
O=c1c2sccc2nc(SCc2ccc([N+](=O)[O-])cc2)n1Cc1ccccn1 | 16µM* | -24% | u | -11% | -14% | u
CC(C)c1ccc(Nc2ncnc3c2c(-c2ccccc2)cn3-c2ccccc2)cc1 | u | -2% | -1% | x | x | 3.7µM*
COc1ccccc1NC(=O)c1c(C)cc(C)nc1SCC(=O)Nc1ccc(C)cc1 | u | -16% | u | x | x | u
CCOC(=O)c1cnc(Nc2ccc(OCC)cc2)nc1C | -11% | -22% | 27% | 23% | 7% | -2%
SMILES | TDP1 cell noCPT | HepG2 tox | TGFb SMAD3 inh | HT1080 IDH1KD tx | HT1080-NT tox | TDP1 cell CPT
CC1(C(=O)NCc2ccccc2)CCC(=O)N1CC(F)(F)F (stereo unspecified) | 9% | -28% | 2% | 10% | 14% | -2%
Cc1ccc2cc(CCNC(=O)Cc3cccs3)c(=O)[nH]c2c1 | -11% | 1% | 5% | 6% | 3% | 1%
COc1ccc(Br)cc1C(=O)Nc1ccc(NC(=O)c2ccco2)cc1 | -11% | -17% | -21% | 8% | 11% | -14%
COc1ccc(CCNc2c(C)c(C)nc3ncnn23)cc1 | 2.6µM* | -33% | -49% | 7.1µM* | 10µM* | 2.3µM*
Cn1c(=O)c(C(=O)NC2CCCCCCC2)c(O)c2ccccc21 | 21µM* | 1% | -6% | -2% | 5% | 21µM*
Cc1ccc(S(=O)(=O)NCCC(=O)N2CCN(c3cccc(Cl)c3)CC2)cc1C | u | 1% | u | -1% | -3% | 15µM*
Cc1noc(C)c1S(=O)(=O)Nc1ccc2c(c1)C(=O)N([C@@H](C)CO)C[C@@H](C)[C@@H](CN(C)CC1CCCCC1)OCCCC[C@@H](C)O2 | 15µM* | -50% | -2% | -29% | -21% | 23µM*
c1ccc(OCCSc2ncnc3nc[nH]c23)cc1 | -27% | 5% | 0% | 0% | -4% | -13%
COc1ccc(-c2c(C)c3ccc(O)c(CN4CCCCC4)c3oc2=O)cc1OC | -18% | -1% | -5% | x | x | -5%
CC(C)(C)c1ccc(C(=O)N2CCC2(C)C(=O)NCc2ccc3c(c2)OCO3)cc1 (stereo unspecified) | 9.2µM* | -35% | -13% | u | -23% | 12µM*
Cc1ccccc1Cn1c(CN2CCN(C(=O)c3ccco3)CC2)nc2c1c(=O)n(C)c(=O)n2C | -23% | -25% | -12% | -3% | 13% | -11%
